# Screening results deposited in PubChem by National Center for Advancing Translational Sciences (NCATS).
# This is a sample that favours compounds with a hit; in the whole collection about 19% have one here.
# DT40 TDP1 CPT = DT40-hTDP1 cell growth loss with CPT | 420,000 tested, 12% active | Potency, µM (top dose mostly 46.2 µM), inactives show at the top dose activity change, negative = growth inhibition, most hits filed as inhibitors | chicken DT40 Tdp1-/-;hTDP1 cells + 20 nM CPT, ATP luminescence, 48 h; further: nearly all actives have a fitted effect of over 55% in size
#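 Chicken DT40 Tdp1-/- cells stably complemented with human TDP1 were seeded at 400 cells/well in medium containing 20 nM camptothecin, exposed to pin-transferred compounds, and grown at 37 °C for at least 48 hr. Viability was read as ATP luminescence.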
# KB-V1 cytotox = kills drug-selected multidrug resistant KB-V1 cells. 400,000 tested, 3.4% active. Potency, µM (top dose mostly 46.1 µM), actives largely listed as cytotoxic. KB-V1 MDR cells viability, CellTiter-Glo, 72 h. AID 1347076; further: nearly all actives have a fitted effect of over 60% in size
#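 KB-V1 cells (P-gp-expressing MDR subline of KB-3-1) in phenol-red-free DMEM with 10% FBS were exposed to library compounds over a concentration series for 72 h at 37 degrees C. Viability read by CellTiter-Glo luminescence; concentration-effect curves fitted after normalization.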
# HT1080 IDH1KD tx = kills HT-1080 cells with IDH1 knockdown; HT-1080 IDH1 knockdown viability, ATP luminescence, 48 h; Potency, µM (series often up to 46.1 µM), inactives show at the highest dose activity, negative = toxicity, actives largely listed as cytotoxic; 360,000 tested, 2% active;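 further: 0% = DMSO wells and -100% = cell-free medium wells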
#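 After a 2 h attachment period, IDH1KD HT-1080 cells took pin-transferred compound for 48 h at 37 °C; ATP-based luminescence after 10 min room-temperature reagent incubation reported viability.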
# TDP1 cell noCPT = qHTS for Inhibitors of human tyrosyl-DNA phosphodiesterase 1 (TDP1): qHTS in cells in absence of CPT; DT40 Tdp1-/- hTDP1 cells, no CPT, ATP luminescence, 48 h; Potency, µM (titrated, usually from 46.2 µM), inactives show at the top dose activity change, negative = growth inhibition, usual class: inhibitors; 420,000 tested, 15% active; further: nearly all actives have a fitted effect of over 55% in size
#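 Cells were dispensed at 400 per well, compounds added by pin tool, plates incubated ≥48 hr at 37 °C, then CellTiter-Glo added for 30 min at room temperature before luminescence reading. Line: DT40 Tdp1-/- complemented with hTDP1; camptothecin omitted.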
# HT1080NT lethal = kills 2HG-producing HT-1080-NT fibrosarcoma cells. HT-1080-NT fibrosarcoma viability, CellTiter-Glo ATP luminescence, 48 h. Potency, µM (doses to about 46.1 µM), inactives show at the top dose activity, negative = less viability, actives largely listed as cytotoxic. 360,000 tested, 1.6% active. AID 686970;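 further: NT is the 2HG producing partner of a matched IDH1 knockdown line; 0% = DMSO-treated cells and -100% = media-only wells without cells; nearly all actives have a fitted effect of over 55% in size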
#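 HT-1080-NT fibrosarcoma cells (2HG-overproducing), 750 cells/well in RPMI with 5% FBS, dosed after 2 h and incubated 48 h at 37C. CellTiter-Glo luminescence normalized to DMSO and no-cell wells; concentration-response curves fitted and classed.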
# KB-3-1 cytotox = kills parental KB-3-1 adenocarcinoma cells; 400,000 tested, 1.4% active; Potency, µM (titrated, usually from 46.1 µM), usual class: cytotoxic; KB-3-1 viability, CellTiter-Glo ATP luminescence, 72 h; further: nearly all actives have a fitted effect of over 60% in size
#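 Screening of KB-3-1 cells (DMEM, 10% FBS, phenol-red free) ran from lowest to highest compound concentration; after 72 h at 37 °C viability was read luminescently and curves fitted.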
# Starred values were filed as active, the others as inactive; i = inactive; ? = inconclusive; nt = not tested or not shown. The call rests on the fitted dose curve; in most records, active means well fitted curve in the direction sought with a large enough effect; inconclusive means small, poorly fitted or top-dose-only effect, or another doubt; inactive means no such curve, though single readings can be large; an effect the other way counts as inactive or inconclusive. Unless noted, on the % scale 0 is the no-effect control and ±100 the full control effect; potency means the concentration at half of the fitted maximal effect.
SMILES,DT40 TDP1 CPT,KB-V1 cytotox,HT1080 IDH1KD tx,TDP1 cell noCPT,HT1080NT lethal,KB-3-1 cytotox
COc1cc(C(=O)NNC(=O)CNC(=O)C2CCCCC2)ccc1OC(C)C,-27%,i,4%,-7%,8%,i
CC1CN(c2nn3c(=O)c4ccccc4nc3c3ccccc23)CC(C)O1 (centres undefined),8.2µM*,21µM*,0%,5.8µM*,-4%,?
COc1ccccc1N1CCN(C(=O)c2ccc3c(c2)N(Cc2ccccc2)C(=O)c2ccccc2S3(=O)=O)CC1,?,nt,nt,12µM*,nt,nt
O=C(Nc1ccc(Cl)c(Cl)c1)C1C2C=CC3(O2)C1C(=O)N(CCN1CCCCC1)C3C(=O)NC1CCCCC1 (centres undefined),?,i,?,?,21µM*,i
COc1cccc(-c2csc(N3CCN(C(=O)C4CCCCC4)CC3)n2)c1,?,18µM*,-4%,?,2%,?
COc1ccc(C2c3cc4c(cc3OC(N3CCOCC3)C2C)OCO4)c(OC)c1 (centres undefined),5.2µM*,?,?,4.1µM*,?,4.6µM*
CC(C)Cc1ccc(-c2cc3nc(NCC4CC4)ccn3n2)cc1,21µM*,i,?,?,?,i
CC1CCc2c(sc(Nc3nc4c(F)cccc4s3)c2C(N)=O)C1 (centres undefined),?,i,?,16µM*,?,i
ON=C1c2ccccc2-c2ccc(O)cc21,?,i,?,-13%,?,i
CCc1cccc(C)c1NC(=O)CSc1nnc(-c2cc3cc(Br)ccc3o2)n1CC,23µM*,21µM*,-22%,18µM*,-6%,?
O=C(c1cc2ccccc2o1)N1CCN(C/C=C/c2ccccc2)CC1,15µM*,i,-27%,?,?,?
COc1ccc(S(=O)(=O)N2CCN(C(=O)NCc3ccc(C)cc3)CC2)cc1,-15%,i,0%,-25%,1%,i
COC1=C(OC)C(=O)C(Sc2ccc3ccccc3c2)=CC1=O,1.3µM*,2.6µM*,16µM*,1.3µM*,?,?
Cc1cc(C(F)(F)F)n2[nH]c(=O)c(N=Nc3ccccc3)c2n1,1%,i,-8%,-4%,0%,i
c1ccc(OCCOCCSc2ncccn2)cc1,-6%,i,5%,-1%,-1%,i
NC(=O)C1CCN(Cc2nc(-c3cccs3)no2)CC1,-7%,?,14%,-6%,3%,i
Cc1cc2c(c(C)c1CCO)C(=O)[C@H](C)C2,-13%,i,?,?,-1%,i
O=C(CSc1nc2c([nH]c3ccccc32)c(=O)n1-c1ccc(F)cc1)NCc1ccc(F)cc1,?,i,nt,15µM*,nt,i
Cc1cccc(NC(=O)COc2ccccc2C(=O)NC(C)c2ccccc2)c1 (centres undefined),?,?,-15%,29µM*,-8%,?
CC(=O)c1cccc(NC(=O)c2ccc3c(c2)CCCC3)c1,?,?,-2%,?,-2%,i
COc1ccccc1-c1nc(SCC(=O)Nc2ccccc2F)n[nH]1,?,?,?,?,-16%,?
COC(=O)c1cc2oc3ccccc3c2n1Cc1cccc(C)c1,-27%,i,nt,?,nt,i
O=C(Cc1ccc(Oc2ccccc2)cc1)NO,?,i,nt,?,nt,i
Cc1c(Cl)cccc1-n1ncc(C(=O)N2CCOCC2)c1C1CCN(C(=O)OC(C)(C)C)CC1,?,i,nt,-17%,nt,i
O=C(/C=C/c1ccc(F)cc1)NC(=S)NNC(=O)[C@H]1C[C@@H]1c1ccccc1,?,?,-19%,23µM*,-20%,i
SMILES,DT40 TDP1 CPT,KB-V1 cytotox,HT1080 IDH1KD tx,TDP1 cell noCPT,HT1080NT lethal,KB-3-1 cytotox
COc1cc(NS(C)(=O)=O)ccc1Cc1c2ccccc2nc2ccccc12,0.082µM*,nt,nt,0.16µM*,nt,nt
Cc1ccc(C2(C)NC(=O)N(CC(=O)N3CCN(S(=O)(=O)c4ccc(Cl)s4)CC3)C2=O)cc1 (centres undefined),21µM*,?,-9%,?,-4%,?
OCc1cn(-c2ccccc2)nc1-c1ccc(Br)cc1,-2%,i,1%,-1%,12%,i
CCOC(=O)c1ccc(Nc2c(-c3cccc(O)c3)nc3nc[nH]n23)cc1,?,i,nt,?,nt,i
Cc1cc(C)c(S(=O)(=O)Nc2ccc3oc(C)c(C(=O)OC(C)C)c3c2)cc1C,?,?,nt,13µM*,nt,i
CCCCn1c(N)c(N(Cc2ccccc2OC)C(=O)c2ccc([N+](=O)[O-])s2)c(=O)[nH]c1=O,?,i,-10%,18µM*,-18%,?
O=C(/C=C/c1cn(-c2ccccc2)nc1-c1cccnc1)N1CCCCC1,?,?,-1%,18µM*,0%,i
O=C(Nc1cccc(C(F)(F)F)c1)C1CCCCC1,-30%,i,9%,?,5%,i
Cc1noc(C)c1C(=O)N1CCC2(CCN(C(=O)Nc3ccccc3)CC2)CC1,-5%,nt,nt,-3%,nt,nt
Cc1ccc(S(=O)(=O)Nc2cccc3c2O[C@@H](CN(C)C(=O)Nc2ccc4c(c2)OCO4)[C@H](C)CN([C@@H](C)CO)C3=O)cc1,?,i,0%,?,-1%,i
O=C(Cc1c(O)c2ccccc2[nH]c1=O)N(Cc1ccccc1)Cc1ccccc1,-15%,i,4%,0%,-7%,i
CC1C(=O)CC2C3(C)CCC2(C(C)C(=O)O)C(=O)C13 (centres undefined),-4%,nt,nt,-10%,nt,nt
CCN1C(=O)c2cccc3c(S(=O)(=O)Nc4ccccc4)ccc1c23,?,12µM*,-18%,?,-5%,?
CCOC(=O)c1sc(-c2ccc(Cl)cc2)nc1O,19%,i,22%,1%,19%,i
CN(Cc1ccccc1)C(=O)c1cccc(NC(=O)Cc2ccc(NC(=O)C3CCN(C(=O)C4CC4)CC3)cc2)c1,-1%,i,0%,-16%,11%,i
Cc1onc(-c2ccccc2Cl)c1C(=O)Nc1cccc(-c2nc3ncccn3c2C)c1,?,8.2µM*,-8%,?,-2%,i
CCCCCCCCN1C(=O)[C@H](CC(=O)NCCCN2CCCC2=O)C[C@@]2(C(=O)OCC)CCCC=C12,?,i,-26%,?,-27%,i
O=C1N[C@H](Cc2ccccc2)COC(=O)[C@H](Cc2ccc(F)cc2)C/C=C\C[C@@H]1CC(=O)N(CCO)Cc1ccccc1,?,i,?,16µM*,?,?
Cn1c(SCC(=O)Nc2cccc(Br)c2)nnc1-c1cc2ccccc2o1,-18%,16µM*,1%,-25%,-4%,i
